Our source for the binding signal values is paper PMC4081100, “A DNA-binding-site landscape and regulatory network analysis for NAC transcription factors in Arabidopsis thaliana”.

What all share (assay): universal protein binding microarray (PBM); transcription factors of Arabidopsis thaliana; high values mean tight binding
One assay addresses T1, GST-ANAC092(1-176) (Arabidopsis thaliana, UniProt Q9FKA0 1-176).
T1 sequence: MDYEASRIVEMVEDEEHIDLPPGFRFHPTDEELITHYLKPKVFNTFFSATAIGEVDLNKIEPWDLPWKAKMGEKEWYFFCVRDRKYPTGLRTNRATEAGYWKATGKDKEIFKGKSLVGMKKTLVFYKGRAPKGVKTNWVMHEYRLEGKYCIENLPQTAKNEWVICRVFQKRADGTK
The note with it: protein: recombinant; tags: GST; chain copies: 2; dsDNA, one strand shown. Summed up:
(§1)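 GST-tagged proteins (NAC-domain, full-length or DNA-binding-domain) were induced in cells, with zinc acetate supplied for zinc-finger proteins, then purified on glutathione–Sepharose 4B. Each was tested in duplicate at 200 to 500 nM final on custom all-10-mer Agilent 4 × 180K arrays rendered double-stranded by primer extension. The binding value is the normalised enrichment score (E-score) across gapped and ungapped 8-mers.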

A further assay deals with T2, GST-ANAC019 NAC domain (Arabidopsis thaliana, UniProt Q9C932 14-162).
T2 sequence: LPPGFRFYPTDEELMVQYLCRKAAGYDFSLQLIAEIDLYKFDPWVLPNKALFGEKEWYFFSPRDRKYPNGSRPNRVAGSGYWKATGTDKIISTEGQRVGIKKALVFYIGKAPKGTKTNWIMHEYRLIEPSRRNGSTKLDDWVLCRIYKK
The note with it: protein: recombinant; tags: GST; chain copies: 2; dsDNA, one strand shown. Summed up: as §1

Another assay concerns the target T3, GST-ANAC055(1-171) (Arabidopsis thaliana, UniProt Q9LDY8 1-171).
T3 sequence: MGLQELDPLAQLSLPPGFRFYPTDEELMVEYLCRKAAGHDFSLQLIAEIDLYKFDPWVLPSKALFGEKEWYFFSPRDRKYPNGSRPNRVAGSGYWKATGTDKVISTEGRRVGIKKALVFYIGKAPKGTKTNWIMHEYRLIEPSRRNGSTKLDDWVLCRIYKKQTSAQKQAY
The note with it: protein: recombinant; tags: GST; chain copies: 2; dsDNA, one strand shown. Summed up:
as §1

Assay [1] concerns the target T4, GST-ANAC092(1-285) full length (Arabidopsis thaliana, UniProt Q9FKA0 1-285).
T4 sequence: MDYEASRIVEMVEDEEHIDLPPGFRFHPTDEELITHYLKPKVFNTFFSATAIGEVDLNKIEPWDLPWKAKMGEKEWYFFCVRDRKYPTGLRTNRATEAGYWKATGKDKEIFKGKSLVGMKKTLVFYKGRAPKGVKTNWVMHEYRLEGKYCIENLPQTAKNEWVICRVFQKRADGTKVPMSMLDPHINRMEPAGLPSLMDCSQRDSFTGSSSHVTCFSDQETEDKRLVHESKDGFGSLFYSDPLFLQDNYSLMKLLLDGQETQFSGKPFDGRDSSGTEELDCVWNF
As to conditions: protein: recombinant; tags: GST; chain copies: 2; dsDNA, one strand shown. Summed up: as §1

A further assay deals with T5, GST-NST2(1-184) (Arabidopsis thaliana, UniProt Q9M274 1-184).
T5 sequence: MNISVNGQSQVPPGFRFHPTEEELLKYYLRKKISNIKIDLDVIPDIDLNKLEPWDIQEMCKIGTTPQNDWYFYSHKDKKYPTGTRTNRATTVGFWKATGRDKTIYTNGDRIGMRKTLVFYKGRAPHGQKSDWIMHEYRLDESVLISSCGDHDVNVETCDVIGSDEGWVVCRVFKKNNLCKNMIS
The note with it: protein: recombinant; tags: GST; chain copies: 2; dsDNA, one strand shown. Summed up: as §1

The target in the next assay is T6, GST-SND1(1-203) (Arabidopsis thaliana, UniProt Q9LPI7 1-203).
T6 sequence: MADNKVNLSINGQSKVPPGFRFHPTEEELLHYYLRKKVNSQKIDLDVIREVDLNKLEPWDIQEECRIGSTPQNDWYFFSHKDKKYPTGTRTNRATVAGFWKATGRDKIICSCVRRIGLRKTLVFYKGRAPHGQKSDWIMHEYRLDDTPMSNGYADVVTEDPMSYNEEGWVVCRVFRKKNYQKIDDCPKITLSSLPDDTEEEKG
The note with it: protein: recombinant; tags: GST; chain copies: 2; dsDNA, one strand shown. Summed up: as §1

For the next assay, the target named is T7, GST-VND3 NAC domain (Arabidopsis thaliana, UniProt Q9FH59 12-162).
T7 sequence: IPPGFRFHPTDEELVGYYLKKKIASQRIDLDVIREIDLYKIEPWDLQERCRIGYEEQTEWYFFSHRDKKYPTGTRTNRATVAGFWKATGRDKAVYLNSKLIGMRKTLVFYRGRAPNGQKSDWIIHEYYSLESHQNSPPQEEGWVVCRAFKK
The note with it: protein: recombinant; tags: GST; chain copies: 2; dsDNA, one strand shown. Summed up:
as §1

In another assay the target is T8, GST-VND7 NAC domain (Arabidopsis thaliana, UniProt Q9C8W9 9-158).
T8 sequence: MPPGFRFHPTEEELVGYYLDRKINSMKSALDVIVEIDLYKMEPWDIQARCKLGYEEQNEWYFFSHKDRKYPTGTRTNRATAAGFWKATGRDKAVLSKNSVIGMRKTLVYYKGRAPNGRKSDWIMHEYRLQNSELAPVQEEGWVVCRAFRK
The note with it: protein: recombinant; tags: GST; chain copies: 2; dsDNA, one strand shown. Summed up:
as §1

For a further assay, the target named is T9, GST-NAP(1-166) (Arabidopsis thaliana, UniProt O49255 1-166).
T9 sequence: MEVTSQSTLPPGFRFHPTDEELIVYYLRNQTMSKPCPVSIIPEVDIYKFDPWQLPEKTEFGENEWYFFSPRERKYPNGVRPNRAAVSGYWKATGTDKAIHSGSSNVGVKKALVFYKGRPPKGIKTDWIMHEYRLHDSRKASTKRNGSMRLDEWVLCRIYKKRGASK
As to conditions: protein: recombinant; tags: GST; chain copies: 2; dsDNA, one strand shown. Summed up:
as §1

For the next assay, the target named is T10, GST-ATAF1 NAC domain (Arabidopsis thaliana, UniProt Q39013 7-158).
T10 sequence: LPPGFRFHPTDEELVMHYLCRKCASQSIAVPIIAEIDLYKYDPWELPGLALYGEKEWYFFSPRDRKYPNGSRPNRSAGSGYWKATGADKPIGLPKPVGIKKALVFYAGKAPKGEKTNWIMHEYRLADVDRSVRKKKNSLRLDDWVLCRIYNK
As to conditions: protein: recombinant; tags: GST; chain copies: 2; dsDNA, one strand shown. Summed up:
as §1

In a further assay the target is GST-NTL6(1-168) (Arabidopsis thaliana, UniProt Q9SCK6 1-168). As to conditions: protein: recombinant; tags: GST; chain copies: 2; dsDNA, one strand shown. Summed up: as §1
GST-NTL6(1-168), sequence (Q9SCK6 1-168): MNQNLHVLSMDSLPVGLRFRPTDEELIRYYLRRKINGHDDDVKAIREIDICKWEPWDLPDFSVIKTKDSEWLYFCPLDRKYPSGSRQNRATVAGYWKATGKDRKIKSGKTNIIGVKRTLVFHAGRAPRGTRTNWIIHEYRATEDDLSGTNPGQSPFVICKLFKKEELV
The target in the next assay is T11, GST-NTL8 NAC domain (Arabidopsis thaliana, UniProt Q9XIN7 14-156).
T11 sequence: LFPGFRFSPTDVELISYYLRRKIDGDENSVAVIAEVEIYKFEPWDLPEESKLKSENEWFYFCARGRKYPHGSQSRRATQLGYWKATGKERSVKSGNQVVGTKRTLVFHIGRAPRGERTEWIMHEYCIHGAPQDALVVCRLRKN
As to conditions: protein: recombinant; tags: GST; chain copies: 2; dsDNA, one strand shown. Summed up: as §1

The target of the next assay is GST-WRKY1(266-371) (Arabidopsis thaliana, UniProt Q9SI37 266-371). As to conditions: protein: recombinant; tags: GST; dsDNA, one strand shown. Summed up:
as §1

GST-WRKY1(266-371), sequence (Q9SI37 266-371): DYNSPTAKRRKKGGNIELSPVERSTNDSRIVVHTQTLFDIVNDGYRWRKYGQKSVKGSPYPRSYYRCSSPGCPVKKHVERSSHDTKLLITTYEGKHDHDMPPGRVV

Consider GCACGCTA, for which the binding signal with GST-ANAC092(1-176) was found to be 0.445 E-score; in the assay with GST-ANAC019 NAC domain it was 0.207 E-score; with GST-ANAC055(1-171) it was 0.117 E-score; in [1], 0.474 E-score; with GST-NST2(1-184), 0.173 E-score; with GST-SND1(1-203) it was 0.409 E-score. In addition, the binding signal with GST-VND3 NAC domain stood at 0.111 E-score; in the assay with GST-VND7 NAC domain it was 0.0845 E-score.
CTTTACGC: the binding signal came out at 0.294 E-score with GST-ANAC092(1-176); 0.0905 E-score in the assay with GST-ANAC019 NAC domain; 0.302 E-score in assay [1]; 0.081 E-score in the assay with GST-NAP(1-166); 0.193 E-score with GST-NST2(1-184); 0.408 E-score with GST-SND1(1-203). The binding signal with GST-VND3 NAC domain amounted to 0.0839 E-score; with GST-VND7 NAC domain, 0.137 E-score.
Take ACGCTACC: the binding signal turned out to be 0.455 E-score in the assay with GST-ANAC092(1-176); 0.118 E-score with GST-ANAC019 NAC domain; 0.144 E-score with GST-ATAF1 NAC domain; 0.48 E-score in assay [1]; 0.0969 E-score in the assay with GST-NAP(1-166); 0.34 E-score in the assay with GST-NST2(1-184). The figures for the binding signal with GST-SND1(1-203), with GST-VND3 NAC domain and with GST-VND7 NAC domain were 0.475 E-score, 0.0872 E-score and 0.181 E-score, respectively.
AGTCAAAC: the binding signal with GST-NTL6(1-168) was determined as 0.0896 E-score; in the assay with GST-ANAC019 NAC domain, 0.0687 E-score; with GST-ANAC055(1-171) it was 0.103 E-score; with GST-ATAF1 NAC domain it was 0.109 E-score; with GST-NAP(1-166), 0.0582 E-score; in the assay with GST-NST2(1-184), 0.0701 E-score. In addition, the binding signal in the assay with GST-NTL8 NAC domain was 0.07 E-score; with GST-SND1(1-203), 0.126 E-score; with GST-VND3 NAC domain it was 0.103 E-score; with GST-WRKY1(266-371), 0.491 E-score.
With AGTTGACG, the binding signal with GST-ANAC092(1-176) is 0.0881 E-score; with GST-ANAC019 NAC domain it was 0.0919 E-score; in the assay with GST-ANAC055(1-171), 0.0862 E-score; with GST-ATAF1 NAC domain it was 0.213 E-score; with GST-NAP(1-166) it was 0.0554 E-score; with GST-NST2(1-184), 0.107 E-score. Also, the binding signal with GST-SND1(1-203) worked out at 0.198 E-score; with GST-VND3 NAC domain, 0.0565 E-score; with GST-WRKY1(266-371), 0.43 E-score.
In the case of TGAAGTCA, the binding signal worked out at 0.229 E-score with GST-NTL6(1-168); 0.133 E-score in assay [1]; 0.0789 E-score in the assay with GST-NST2(1-184); 0.165 E-score in the assay with GST-NTL8 NAC domain; 0.196 E-score in the assay with GST-SND1(1-203); 0.0873 E-score in the assay with GST-VND3 NAC domain. In addition, the binding signal with GST-WRKY1(266-371) amounted to 0.426 E-score.
As to TCCGTCAA, the binding signal in the assay with GST-ANAC019 NAC domain is 0.0961 E-score; in the assay with GST-SND1(1-203), 0.063 E-score; with GST-VND3 NAC domain it was 0.105 E-score; with GST-WRKY1(266-371) it was 0.412 E-score.
Regarding CAAGTCAG, the binding signal in [1] stood at 0.11 E-score; with GST-SND1(1-203) it was 0.0706 E-score; with GST-VND3 NAC domain, 0.0527 E-score; in the assay with GST-WRKY1(266-371), 0.417 E-score.
